Test results reported in paper PMC7862700, “An all-to-all approach to the identification of sequence-specific readers for epigenetic DNA modifications on cytosine”.

Experiments:
Assay in all cases: DAPPL (digital affinity profiling via proximity ligation, sequencing); 10 mM Tris-HCl pH 7.5, 50 mM NaCl, 1 mM DTT, 4% glycerol, room temperature, 30 min; GST-TFs on glutathione beads, 16-mer random dsDNA library, 0.1% formaldehyde crosslink after washing; high values mean tight binding
[1] = target: T1, FEV (Homo sapiens, UniProt Q99581 1-238); conditions: protein: recombinant; tags: N-terminal GST; dsDNA, one strand shown
T1 sequence: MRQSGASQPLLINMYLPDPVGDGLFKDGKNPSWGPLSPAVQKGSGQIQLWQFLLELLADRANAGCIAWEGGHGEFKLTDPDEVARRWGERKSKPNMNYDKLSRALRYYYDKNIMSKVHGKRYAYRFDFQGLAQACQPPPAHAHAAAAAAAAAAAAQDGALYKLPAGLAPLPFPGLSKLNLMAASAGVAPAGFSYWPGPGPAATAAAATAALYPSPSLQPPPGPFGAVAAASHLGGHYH
In short: (§1)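 In yeast, human transcription factors were expressed with a GST fusion, then pulled down on glutathione beads and given DNA barcodes. Pooled with a tag-only sample, they were exposed to 200 nmole of a 16-mer random double-stranded DNA library (Tris/NaCl/DTT/glycerol buffer, room temperature, 30 min), washed, crosslinked with 0.1% formaldehyde, proximity-ligated using BsaI/T4 ligase for 1 h at 37 °C, PCR-amplified and read on an Illumina NextSeq500. Each hexamer's frequency of reads for a factor, divided by the matching frequency for the tag-only sample, gives the binding signal.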

[2] = target: ETV5 (Homo sapiens, UniProt P41161 1-510); conditions: protein: recombinant; tags: N-terminal GST; dsDNA, one strand shown
ETV5, sequence (P41161 whole entry): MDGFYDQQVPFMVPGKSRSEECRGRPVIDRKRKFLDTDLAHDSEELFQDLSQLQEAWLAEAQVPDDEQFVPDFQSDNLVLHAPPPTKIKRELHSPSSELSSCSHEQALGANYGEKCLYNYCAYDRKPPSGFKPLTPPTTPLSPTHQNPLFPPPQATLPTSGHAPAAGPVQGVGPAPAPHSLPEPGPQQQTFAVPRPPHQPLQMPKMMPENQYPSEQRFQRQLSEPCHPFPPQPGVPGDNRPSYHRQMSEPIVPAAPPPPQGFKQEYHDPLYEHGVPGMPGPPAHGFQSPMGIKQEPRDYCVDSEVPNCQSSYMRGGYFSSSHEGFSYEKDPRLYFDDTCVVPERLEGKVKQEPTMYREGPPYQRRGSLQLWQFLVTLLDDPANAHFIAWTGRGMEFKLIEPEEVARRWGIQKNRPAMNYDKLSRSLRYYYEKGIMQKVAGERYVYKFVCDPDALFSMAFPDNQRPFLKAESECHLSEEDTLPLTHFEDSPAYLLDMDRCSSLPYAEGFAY
In short: as §1

[3] = target: HSF1 (Homo sapiens, UniProt Q00613 1-529); conditions: protein: recombinant; tags: N-terminal GST; chain copies: 3; dsDNA, one strand shown
HSF1, sequence (Q00613 whole entry): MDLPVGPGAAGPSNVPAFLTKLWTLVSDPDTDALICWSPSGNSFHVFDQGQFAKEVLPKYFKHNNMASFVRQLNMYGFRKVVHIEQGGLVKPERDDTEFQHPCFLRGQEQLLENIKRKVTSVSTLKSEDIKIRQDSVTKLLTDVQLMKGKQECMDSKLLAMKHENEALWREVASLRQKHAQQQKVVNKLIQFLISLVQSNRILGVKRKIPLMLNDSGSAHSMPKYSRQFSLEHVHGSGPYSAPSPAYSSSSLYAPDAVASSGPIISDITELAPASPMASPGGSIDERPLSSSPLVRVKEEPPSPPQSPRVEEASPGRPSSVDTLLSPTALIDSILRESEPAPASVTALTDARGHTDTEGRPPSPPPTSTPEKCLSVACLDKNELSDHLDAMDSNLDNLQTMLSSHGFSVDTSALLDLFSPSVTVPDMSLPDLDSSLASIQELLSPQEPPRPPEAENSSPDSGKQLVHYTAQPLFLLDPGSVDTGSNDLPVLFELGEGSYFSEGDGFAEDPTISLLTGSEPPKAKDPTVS
In short: as §1

[4] = target: T2, SPIC (Homo sapiens, UniProt Q8N5J4 1-248); conditions: protein: recombinant; tags: N-terminal GST; dsDNA, one strand shown
T2 sequence: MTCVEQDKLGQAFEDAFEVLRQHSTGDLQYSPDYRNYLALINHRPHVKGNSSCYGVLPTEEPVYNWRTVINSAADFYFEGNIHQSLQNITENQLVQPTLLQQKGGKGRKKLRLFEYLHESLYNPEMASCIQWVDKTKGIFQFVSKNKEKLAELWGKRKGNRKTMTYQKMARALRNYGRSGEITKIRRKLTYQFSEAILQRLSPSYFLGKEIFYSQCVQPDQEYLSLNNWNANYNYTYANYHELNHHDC
In short: as §1

[5] = target: ELF4 (Homo sapiens, UniProt Q99607 1-663); conditions: protein: recombinant; tags: N-terminal GST; dsDNA, one strand shown
ELF4, sequence (Q99607 whole entry): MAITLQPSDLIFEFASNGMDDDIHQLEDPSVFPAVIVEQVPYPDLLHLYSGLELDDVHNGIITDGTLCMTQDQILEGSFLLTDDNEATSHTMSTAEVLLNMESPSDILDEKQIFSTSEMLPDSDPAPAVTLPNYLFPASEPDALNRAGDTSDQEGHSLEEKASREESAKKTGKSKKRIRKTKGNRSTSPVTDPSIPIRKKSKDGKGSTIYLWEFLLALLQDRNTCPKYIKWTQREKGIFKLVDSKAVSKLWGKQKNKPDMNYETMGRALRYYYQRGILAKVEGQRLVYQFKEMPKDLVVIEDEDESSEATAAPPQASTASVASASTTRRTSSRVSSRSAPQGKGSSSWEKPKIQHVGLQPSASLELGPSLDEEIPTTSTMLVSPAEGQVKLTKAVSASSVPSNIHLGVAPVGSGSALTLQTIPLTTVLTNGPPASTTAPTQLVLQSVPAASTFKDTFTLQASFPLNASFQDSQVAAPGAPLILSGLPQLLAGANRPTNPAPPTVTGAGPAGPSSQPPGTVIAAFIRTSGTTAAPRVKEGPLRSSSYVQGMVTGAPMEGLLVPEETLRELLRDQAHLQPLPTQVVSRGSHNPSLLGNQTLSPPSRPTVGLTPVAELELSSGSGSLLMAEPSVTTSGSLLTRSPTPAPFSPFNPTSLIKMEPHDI
In short: as §1

[6] = target: T3, ELK4 (Homo sapiens, UniProt P28324-2 1-405); conditions: protein: recombinant; tags: N-terminal GST; dsDNA, one strand shown
T3 sequence: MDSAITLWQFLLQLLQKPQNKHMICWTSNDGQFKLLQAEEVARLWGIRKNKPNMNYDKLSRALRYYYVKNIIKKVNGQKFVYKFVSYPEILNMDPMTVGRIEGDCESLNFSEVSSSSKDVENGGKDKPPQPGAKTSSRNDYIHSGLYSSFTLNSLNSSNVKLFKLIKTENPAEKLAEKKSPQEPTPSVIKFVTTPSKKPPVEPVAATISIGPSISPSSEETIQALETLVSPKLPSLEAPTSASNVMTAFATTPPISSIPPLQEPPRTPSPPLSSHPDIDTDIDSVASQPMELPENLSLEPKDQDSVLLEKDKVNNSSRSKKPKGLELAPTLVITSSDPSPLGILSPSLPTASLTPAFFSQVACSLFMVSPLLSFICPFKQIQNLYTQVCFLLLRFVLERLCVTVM
In short: as §1

[7] = target: T4, ETV2 (Homo sapiens, UniProt O00321 1-342); conditions: protein: recombinant; tags: N-terminal GST; dsDNA, one strand shown
T4 sequence: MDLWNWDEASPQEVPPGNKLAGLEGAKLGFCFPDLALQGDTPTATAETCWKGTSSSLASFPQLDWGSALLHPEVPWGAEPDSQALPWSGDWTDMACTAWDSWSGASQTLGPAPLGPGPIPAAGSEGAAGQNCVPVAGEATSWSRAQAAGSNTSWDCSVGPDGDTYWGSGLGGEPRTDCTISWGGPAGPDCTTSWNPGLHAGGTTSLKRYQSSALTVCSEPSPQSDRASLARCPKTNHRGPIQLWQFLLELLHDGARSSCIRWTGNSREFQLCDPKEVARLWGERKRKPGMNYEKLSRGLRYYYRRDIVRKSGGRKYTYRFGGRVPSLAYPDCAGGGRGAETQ
In short: as §1

[8] = target: T5, ELF3 (Homo sapiens, UniProt P78545 1-371); conditions: protein: recombinant; tags: N-terminal GST; dsDNA, one strand shown
T5 sequence: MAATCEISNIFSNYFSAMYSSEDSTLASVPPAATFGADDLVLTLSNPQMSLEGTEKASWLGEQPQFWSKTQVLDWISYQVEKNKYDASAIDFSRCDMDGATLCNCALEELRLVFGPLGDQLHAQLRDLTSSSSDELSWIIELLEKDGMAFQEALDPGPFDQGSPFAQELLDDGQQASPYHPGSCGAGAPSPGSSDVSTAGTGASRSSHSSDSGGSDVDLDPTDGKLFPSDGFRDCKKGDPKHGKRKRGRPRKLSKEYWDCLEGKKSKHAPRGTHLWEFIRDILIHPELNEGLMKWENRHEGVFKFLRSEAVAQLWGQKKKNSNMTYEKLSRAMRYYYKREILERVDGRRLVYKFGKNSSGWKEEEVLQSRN
In short: as §1

[9] = target: CRX (Homo sapiens, UniProt O43186 1-299); conditions: protein: recombinant; tags: N-terminal GST; dsDNA, one strand shown
CRX, sequence (O43186 whole entry): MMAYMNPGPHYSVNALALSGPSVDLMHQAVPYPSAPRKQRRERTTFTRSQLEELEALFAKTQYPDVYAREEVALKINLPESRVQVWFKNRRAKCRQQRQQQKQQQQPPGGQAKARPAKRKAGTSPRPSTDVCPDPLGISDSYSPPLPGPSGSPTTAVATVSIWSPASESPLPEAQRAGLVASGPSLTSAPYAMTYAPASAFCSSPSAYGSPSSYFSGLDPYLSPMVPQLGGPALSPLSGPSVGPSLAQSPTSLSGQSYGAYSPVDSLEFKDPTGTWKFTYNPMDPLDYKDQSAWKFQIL
In short: as §1

[10] = target: ETV1 (Homo sapiens, UniProt P50549 1-477); conditions: protein: recombinant; tags: N-terminal GST; dsDNA, one strand shown
ETV1, sequence (P50549 whole entry): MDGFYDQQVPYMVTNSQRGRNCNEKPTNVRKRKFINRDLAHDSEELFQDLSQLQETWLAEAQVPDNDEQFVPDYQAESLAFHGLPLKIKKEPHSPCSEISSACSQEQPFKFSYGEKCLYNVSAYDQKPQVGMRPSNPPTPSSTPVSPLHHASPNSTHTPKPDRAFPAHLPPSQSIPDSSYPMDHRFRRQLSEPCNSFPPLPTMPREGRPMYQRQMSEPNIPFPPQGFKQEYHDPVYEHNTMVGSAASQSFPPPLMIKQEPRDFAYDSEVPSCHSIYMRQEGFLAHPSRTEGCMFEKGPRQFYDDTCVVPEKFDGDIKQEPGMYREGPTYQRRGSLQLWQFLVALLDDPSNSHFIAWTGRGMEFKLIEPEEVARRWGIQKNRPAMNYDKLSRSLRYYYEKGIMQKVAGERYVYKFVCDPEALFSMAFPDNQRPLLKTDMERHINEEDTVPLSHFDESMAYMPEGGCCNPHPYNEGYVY
In short: as §1

[11] = target: T6, ERF (Homo sapiens, UniProt P50548 1-548); conditions: protein: recombinant; tags: N-terminal GST; dsDNA, one strand shown
T6 sequence: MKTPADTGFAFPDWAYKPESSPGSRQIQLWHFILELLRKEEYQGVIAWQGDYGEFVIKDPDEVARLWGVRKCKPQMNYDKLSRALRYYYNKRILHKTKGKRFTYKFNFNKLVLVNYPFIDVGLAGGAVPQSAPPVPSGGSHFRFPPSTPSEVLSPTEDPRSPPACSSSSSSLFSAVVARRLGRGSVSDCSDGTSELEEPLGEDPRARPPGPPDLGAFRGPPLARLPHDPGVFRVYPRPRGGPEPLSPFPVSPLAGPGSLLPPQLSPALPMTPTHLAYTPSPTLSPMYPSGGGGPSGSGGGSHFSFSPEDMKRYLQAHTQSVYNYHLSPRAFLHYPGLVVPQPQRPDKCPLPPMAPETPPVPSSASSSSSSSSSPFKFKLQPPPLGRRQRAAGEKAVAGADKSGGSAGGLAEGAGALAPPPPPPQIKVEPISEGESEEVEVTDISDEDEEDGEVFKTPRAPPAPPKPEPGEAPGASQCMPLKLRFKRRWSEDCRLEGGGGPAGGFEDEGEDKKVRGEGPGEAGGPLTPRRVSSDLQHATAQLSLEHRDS
In short: as §1

[12] = target: T7, ETV3L (Homo sapiens, UniProt Q6ZN32 1-361); conditions: protein: recombinant; tags: N-terminal GST; dsDNA, one strand shown
T7 sequence: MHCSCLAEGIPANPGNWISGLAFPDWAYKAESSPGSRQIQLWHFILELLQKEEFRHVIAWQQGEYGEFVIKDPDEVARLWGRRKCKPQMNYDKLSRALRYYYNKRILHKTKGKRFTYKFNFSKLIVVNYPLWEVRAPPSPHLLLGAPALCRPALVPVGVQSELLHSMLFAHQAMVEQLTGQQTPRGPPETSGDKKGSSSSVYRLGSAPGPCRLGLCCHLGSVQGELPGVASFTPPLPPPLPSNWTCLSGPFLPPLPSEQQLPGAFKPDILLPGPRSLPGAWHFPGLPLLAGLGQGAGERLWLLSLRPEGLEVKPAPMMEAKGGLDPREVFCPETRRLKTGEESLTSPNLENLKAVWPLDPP
In short: as §1

[13] = target: T8, ETS2 (Homo sapiens, UniProt P15036 1-469); conditions: protein: recombinant; tags: N-terminal GST; dsDNA, one strand shown
T8 sequence: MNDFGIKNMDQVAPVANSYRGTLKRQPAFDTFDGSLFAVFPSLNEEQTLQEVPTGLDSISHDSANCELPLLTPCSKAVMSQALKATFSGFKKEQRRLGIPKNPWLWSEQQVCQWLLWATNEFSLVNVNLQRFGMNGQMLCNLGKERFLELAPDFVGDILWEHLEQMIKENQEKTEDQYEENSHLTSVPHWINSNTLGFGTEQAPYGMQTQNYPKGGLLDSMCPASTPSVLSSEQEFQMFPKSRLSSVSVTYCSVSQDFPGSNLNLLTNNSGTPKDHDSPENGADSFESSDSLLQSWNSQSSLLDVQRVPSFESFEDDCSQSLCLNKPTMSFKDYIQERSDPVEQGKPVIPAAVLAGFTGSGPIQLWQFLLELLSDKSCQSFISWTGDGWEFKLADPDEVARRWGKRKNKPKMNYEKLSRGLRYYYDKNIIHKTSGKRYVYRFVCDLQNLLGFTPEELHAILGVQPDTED
In short: as §1

[14] = target: T9, SPDEF (Homo sapiens, UniProt O95238 1-335); conditions: protein: recombinant; tags: N-terminal GST; dsDNA, one strand shown
T9 sequence: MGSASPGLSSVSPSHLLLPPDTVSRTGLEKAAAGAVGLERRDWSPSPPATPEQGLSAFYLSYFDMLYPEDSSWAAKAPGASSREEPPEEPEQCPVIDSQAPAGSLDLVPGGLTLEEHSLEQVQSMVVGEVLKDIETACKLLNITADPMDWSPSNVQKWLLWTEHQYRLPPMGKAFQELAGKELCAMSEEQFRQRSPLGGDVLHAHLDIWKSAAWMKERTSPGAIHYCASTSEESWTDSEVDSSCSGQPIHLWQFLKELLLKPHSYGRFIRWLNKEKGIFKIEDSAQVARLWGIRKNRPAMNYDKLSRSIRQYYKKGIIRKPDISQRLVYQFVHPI
In short: as §1

[15] = target: T10, ETV7 (Homo sapiens, UniProt Q9Y603 1-341); conditions: protein: recombinant; tags: N-terminal GST; dsDNA, one strand shown
T10 sequence: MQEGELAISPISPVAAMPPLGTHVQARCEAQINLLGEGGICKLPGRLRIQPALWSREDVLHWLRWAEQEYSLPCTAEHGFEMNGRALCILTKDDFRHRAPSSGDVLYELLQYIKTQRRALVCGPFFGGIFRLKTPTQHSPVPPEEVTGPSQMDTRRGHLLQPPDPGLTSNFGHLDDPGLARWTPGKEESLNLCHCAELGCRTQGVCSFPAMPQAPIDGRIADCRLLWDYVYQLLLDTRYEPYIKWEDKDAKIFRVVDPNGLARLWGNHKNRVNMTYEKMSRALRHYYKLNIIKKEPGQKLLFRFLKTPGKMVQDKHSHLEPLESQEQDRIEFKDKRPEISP
In short: as §1

[16] = target: T11, ELF5 (Homo sapiens, UniProt Q9UKW6-2 1-255); conditions: protein: recombinant; tags: N-terminal GST; dsDNA, one strand shown
T11 sequence: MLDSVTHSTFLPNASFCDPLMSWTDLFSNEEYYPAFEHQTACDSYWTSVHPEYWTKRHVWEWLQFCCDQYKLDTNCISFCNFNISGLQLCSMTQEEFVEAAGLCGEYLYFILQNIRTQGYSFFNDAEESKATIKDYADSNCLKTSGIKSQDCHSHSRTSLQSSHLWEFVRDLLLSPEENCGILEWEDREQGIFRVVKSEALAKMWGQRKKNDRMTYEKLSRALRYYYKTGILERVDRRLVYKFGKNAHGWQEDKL
In short: as §1

[17] = target: T12, ETV3 (Homo sapiens, UniProt P41162-2 1-143); conditions: protein: recombinant; tags: N-terminal GST; dsDNA, one strand shown
T12 sequence: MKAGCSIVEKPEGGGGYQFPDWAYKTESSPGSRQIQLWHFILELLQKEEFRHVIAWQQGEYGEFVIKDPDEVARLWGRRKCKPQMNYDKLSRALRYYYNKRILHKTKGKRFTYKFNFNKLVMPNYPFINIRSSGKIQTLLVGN
In short: as §1

[18] = target: ETV6 (Homo sapiens, UniProt P41212 1-452); conditions: protein: recombinant; tags: N-terminal GST; dsDNA, one strand shown
ETV6, sequence (P41212 whole entry): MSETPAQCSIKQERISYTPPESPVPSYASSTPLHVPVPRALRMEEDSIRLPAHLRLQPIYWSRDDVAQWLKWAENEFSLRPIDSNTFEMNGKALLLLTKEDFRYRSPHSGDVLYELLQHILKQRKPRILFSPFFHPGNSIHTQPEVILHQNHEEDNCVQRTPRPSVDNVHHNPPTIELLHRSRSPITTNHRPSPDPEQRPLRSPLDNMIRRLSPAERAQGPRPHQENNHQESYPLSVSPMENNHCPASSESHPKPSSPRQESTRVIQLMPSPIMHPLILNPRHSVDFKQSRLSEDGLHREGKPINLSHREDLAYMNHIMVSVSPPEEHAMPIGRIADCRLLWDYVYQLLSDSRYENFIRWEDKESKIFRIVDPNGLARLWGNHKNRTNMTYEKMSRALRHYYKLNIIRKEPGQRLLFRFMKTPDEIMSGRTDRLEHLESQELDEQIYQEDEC
In short: as §1

## CCGCAA
[1]
  binding signal: 1.29 fold enrichment (6-mer frequency, TF over GST control)
[2]
  binding signal: 1.3 fold enrichment (6-mer frequency, TF over GST control)
[3]
  binding signal: 1.07 fold enrichment (6-mer frequency, TF over GST control)
[4]
  binding signal: 1.42 fold enrichment (6-mer frequency, TF over GST control)
[5]
  binding signal: 1.31 fold enrichment (6-mer frequency, TF over GST control)
[6]
  binding signal: 1.36 fold enrichment (6-mer frequency, TF over GST control)
[7]
  binding signal: 1.35 fold enrichment (6-mer frequency, TF over GST control)
[8]
  binding signal: 1.39 fold enrichment (6-mer frequency, TF over GST control)
[9]
  binding signal: 1.01 fold enrichment (6-mer frequency, TF over GST control)
[10]
  binding signal: 1.38 fold enrichment (6-mer frequency, TF over GST control)
[11]
  binding signal: 1.19 fold enrichment (6-mer frequency, TF over GST control)
[12]
  binding signal: 1.23 fold enrichment (6-mer frequency, TF over GST control)
[13]
  binding signal: 1.47 fold enrichment (6-mer frequency, TF over GST control)
[14]
  binding signal: 1.36 fold enrichment (6-mer frequency, TF over GST control)
[15]
  binding signal: 1.32 fold enrichment (6-mer frequency, TF over GST control)
[16]
  binding signal: 1.39 fold enrichment (6-mer frequency, TF over GST control)
[17]
  binding signal: 1.3 fold enrichment (6-mer frequency, TF over GST control)
[18]
  binding signal: 1.33 fold enrichment (6-mer frequency, TF over GST control)
